Data published in PubChem BioAssay (NCI).
Where “and” joins values, the source holds several entries; their conditions need not be identical. Equal values may be shown once. This is part of a sample that, as a whole, favours compounds with a hit. Of some 83,000 tested, about 20% had one in any assay.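 A percent growth of 40 corresponds to 60% growth inhibition; 0 means no net growth; -100 means all cells died. Active threshold: below 10.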 Calls of active or inactive are those of the source.

Key:
Experiment in all cases: NCI-60 one-dose screen, 48 h (100 = growth as untreated, 0 = no growth, -100 = all killed)
[1] = tested on: NCI-H23 lung; conditions: 10 µM unless noted
[2] = tested on: NCI-H226 lung; conditions: 10 µM unless noted
[3] = tested on: NCI-H322M lung; conditions: 10 µM unless noted
[4] = tested on: HOP-62 NSCLC; conditions: 10 µM unless noted
[5] = tested on: NCI-H460 lung; conditions: 10 µM unless noted
[6] = tested on: NCI-H522 lung; conditions: 10 µM
[7] = tested on: A549/ATCC NSCLC; conditions: 10 µM unless noted
[8] = tested on: 786-0 renal; conditions: 10 µM unless noted
[9] = tested on: COLO 205 colon; conditions: 10 µM unless noted
[10] = tested on: DU-145 prostate; conditions: 10 µM unless noted
[11] = tested on: K-562 leukemia; conditions: 10 µM unless noted
[12] = tested on: MALME-3M melanoma; conditions: 10 µM unless noted
[13] = tested on: MDA-MB-231 breast; conditions: 10 µM unless noted
[14] = tested on: RXF 393 renal; conditions: 10 µM unless noted
[15] = tested on: SF-268 CNS; conditions: 10 µM unless noted
[16] = tested on: SF-295 CNS; conditions: 10 µM unless noted
[17] = tested on: SF-539 CNS; conditions: 10 µM unless noted
[18] = tested on: UACC-257 melanoma; conditions: 10 µM unless noted
[19] = tested on: M14 melanoma; conditions: 10 µM unless noted
[20] = tested on: HOP-92 NSCLC; conditions: 10 µM

Measured: growth

CCN(CCNS(C)(=O)=O)c1ccc(N)c(C)c1
active: [6] -70.5%
inactive: [1] 99.2% and 85.9% | [2] 92.9% and 82.7% | [3] 95.1% and 120% | [4] 106% and 111% | [5] 107% and 99.7% | [7] 109% | [8] 89% and 95.7% | [9] 69.6% and 107% | [10] 70.4% and 123% | [11] 27.9% and 95.5% | [12] 93.6% and 119% | [13] 109% and 97.4% | [14] 72.4% and 78.3% | [15] 93.3% and 94.9% | [16] 103% and 116% | [17] 113% and 105% | [18] 89.7% | [19] 108% and 98.6%

CC(=O)OCC1OC(OC(C)=O)C(OC(C)=O)C(OC(C)=O)C1OC(C)=O (stereo unspecified)
inactive: [1] 107% and 95.6% | [2] 94.9% and 99.6% | [3] 111% and 101% | [4] 83.4% | [5] 112% and 104% | [20] 102% and 98.9% | [6] 103% | [7] 103% and 96.6% | [8] 102% and 106% | [9] 104% and 107% | [10] 107% and 102% | [11] 111% and 95.9% | [12] 99.8% | [13] 124% and 109% | [14] 102% and 106% | [15] 108% and 99% | [16] 98.2% | [17] 99.6% and 103% | [18] 95.4% and 101% | [19] 99.6% and 103%

CC(=O)Nc1ccc(S(N)(=O)=O)cc1
inactive: [1] 100% | [2] 107% and 102% | [3] 113% and 92.5% | [4] 89.4% and 103% | [5] 102% and 105% | [6] 98.3% and 80.4% | [7] 96% and 103% | [8] 97.9% and 94.5% | [9] 99.7% and 102% | [10] 111% and 113% | [11] 102% and 110% | [12] 109% | [13] 102% and 119% | [14] 115% | [15] 105% and 115% | [16] 93.8% and 92.8% | [17] 100% and 101% | [18] 88.6% and 94.9% | [19] 98.6% and 103%

Cc1cc2ccccc2cn1
inactive: [1] 97.1% and 114% | [2] 95.7% and 96% | [3] 101% and 98.4% | [4] 101% | [5] 107% and 108% | [6] 109% | [7] 101% and 118% | [8] 105% and 111% | [9] 110% and 119% | [10] 114% and 122% | [11] 118% and 102% | [12] 101% and 100% | [13] 97.9% and 107% | [14] 104% | [15] 101% and 134% | [16] 100% and 90.3% | [17] 102% and 98.7% | [18] 97.3% | [19] 107% and 111%

CC(C)(O)C(=O)O
inactive: [1] 106% | [2] 102% | [3] 98.6% | [4] 99.9% | [5] 103% | [20] 91.7% | [6] 103% | [8] 95.4% | [9] 104% | [10] 94.5% | [11] 123% | [12] 88.4% | [13] 86.4% | [14] 113% | [15] 103% | [16] 103% | [17] 101% | [18] 99.8% | [19] 101%

OCC1OC(O)C(O)C(O)C1O (stereo unspecified)
inactive: [1] 102% | [2] 113% | [3] 155% | [4] 98.9% | [5] 100% | [20] 85.9% | [6] 85.7% | [8] 110% | [9] 108% | [10] 120% | [11] 110% | [12] 180% | [13] 116% | [14] 124% | [15] 102% | [16] 102% | [17] 102% | [18] 114% | [19] 101%

CC1CCC(C(C)C)C(NNC(N)=O)C1 (stereo unspecified)
inactive: [1] 106% | [2] 102% | [3] 102% | [4] 100% | [5] 104% | [6] 94.9% | [7] 89.7% | [8] 106% | [9] 110% | [10] 106% | [11] 101% | [12] 110% | [13] 97.5% | [14] 101% | [15] 106% | [16] 103% | [17] 110% | [18] 87.3% | [19] 106%

O=C(O)/C=C\C(=O)Nc1cccc2ccccc12
inactive: [1] 106% and 91.4% | [2] 90.6% and 107% | [3] 105% and 117% | [4] 96% and 104% | [5] 101% and 111% | [20] 115% | [6] 79.3% and 100% | [7] 99.9% and 105% | [8] 113% and 111% | [9] 95.4% and 108% | [10] 109% and 123% | [11] 110% and 94% | [12] 116% and 119% | [13] 85.1% and 107% | [14] 113% and 132% | [15] 78.6% and 107% | [16] 117% and 104% | [17] 89.2% and 110% | [18] 95.1% and 101% | [19] 99.6% and 96.8%

Fc1ccc([I+]c2ccc(F)cc2)cc1
inactive: [1] 53.7% | [2] 71.8% | [3] 76.1% | [4] 78.7% | [5] 86.1% | [20] 67.8% | [6] 68.8% | [7] 80.9% | [9] 62.2% | [10] 92.1% | [11] 43.2% | [12] 61.1% | [14] 101% | [15] 58.9% | [16] 95.4% | [17] 62.1% | [18] 85.5% | [19] 79%

O=[N+]([O-])c1cccc(SSc2cccc([N+](=O)[O-])c2)c1
inactive: [1] 98.8% | [2] 106% | [3] 116% | [4] 89.8% | [5] 109% | [6] 96.8% | [7] 100% | [8] 103% | [9] 82.1% | [10] 112% | [11] 94.3% | [12] 97.2% | [13] 95.4% | [14] 123% | [15] 106% | [16] 108% | [17] 102% | [18] 110% | [19] 94.2%
